Assay results as given in PubChem BioAssay (Tox21).
Several values for one entry are separate records, joined by “and”; a condition that tells them apart may be missing. Equal values may be shown once. Results filed as inconclusive are left out. Where a call stands in place of a potency, no number is given. The source holds several records for some structures; these can differ, active in one and inactive in another. Activity calls are given as the source filed them. Unless noted, calls follow the shape of the dose curve; as a rule, active = well fitted curve in the direction sought with a large enough effect in the repeat runs; inconclusive = weak or mixed curves; inactive = no such curve, though single readings can be large; an effect the other way counts as inactive or inconclusive.

How the values were obtained:
[1] = molecular target: Acetylcholinesterase (Homo sapiens) (UniProt P22303); assay: Acetylcholinesterase (AChE) small molecule antagonists: fluorescence cell-based qHTS assay (AID 1347398; calls by dose curve; also: nearly all actives have a fitted effect of over 50% in size); conditions: Potency: AChE activity
Procedure, shortened: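 Human SH-SY5Y cells were plated overnight at 37 C, exposed to compound for 30 min at 37 C, 5% CO2, then given acetylthiocholine plus Thiolite Green for 40 min at room temperature; thiocholine fluorescence (Ex/Em 490/520 nm) reports endogenous AChE activity.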

[2] = molecular target: Acetylcholinesterase (Homo sapiens) (UniProt P22303); assay: Acetylcholinesterase (AChE) small molecule antagonists: enzyme-based qHTS assay with human liver microsomes (AID 1347399; calls by dose curve; also: nearly all actives have a fitted effect of over 60% in size); conditions: Potency: qHTS inhibition
Procedure, shortened: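 Recombinant human AChE (50 mU/mL in the enzyme mix) and human liver microsomes (0.25 mg/mL final) were preincubated with compound and NADPH (0.25 mg/mL final) for 30 min at 37 C. Acetylthiocholine/DTNB was then added; thiocholine was read colorimetrically after 10 min at room temperature.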

[3] = molecular target: Cytochrome P450 2D6 (Homo sapiens) (UniProt P10635); assay: Cytochrome P450 Family 2 Subfamily D Member 6 (CYP2D6) small molecule antagonists: luciferase reporter qHTS assay (AID 1671196); also: nearly all actives have a fitted effect of over 50% in size; as to activity change, negative = inhibition: series mostly up to about 120 µM
Procedure, shortened: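 Inhibition of CYP2D6 was gauged by loss of luminescence, since light produced tracks the luciferin generated from a proluciferin substrate. A 10 min room-temperature preincubation preceded 1 h NADPH-supported turnover.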

[4] = molecular target: Cytochrome P450 2C9 (Homo sapiens) (UniProt P11712); assay: Cytochrome P450 Family 2 Subfamily C Member 9 (CYP2C9) small molecule antagonists: luciferase reporter qHTS assay (AID 1671198); also: nearly all actives have a fitted effect of over 50% in size; as to activity change, negative = inhibition: series mostly up to about 120 µM
Procedure, shortened: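 CYP2C9 activity was measured with a P450-Glo proluciferin substrate. Enzyme–substrate mix was held with compound for 10 min at room temperature, then NADPH regeneration solution was added for 1 h at 37C. Luciferin product was read as luminescence.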

[5] = molecular target: Cytochrome P450 3A4 (Homo sapiens) (UniProt P08684); assay: Cytochrome P450 Family 3 Subfamily A Member 4 (CYP3A4) small molecule antagonists: luciferase reporter qHTS assay (AID 1671201); also: nearly all actives have a fitted effect of over 50% in size; as to activity change, negative = inhibition: series mostly up to about 120 µM
Procedure, shortened: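 Compounds in DMSO were pin-transferred onto CYP3A4 enzyme-substrate mix and held 10 min at room temperature. NADPH regenerating solution started the reaction for 1 h; luciferin detection reagent stopped it, and luminescence was read after 20 min.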

[6] = molecular target: Cytochrome P450 2C19 (Homo sapiens) (UniProt P33261); assay: Cytochrome P450 Family 2 Subfamily C Member 19 (CYP2C19) small molecule antagonists: luciferase reporter qHTS assay (AID 1671197); also: nearly all actives have a fitted effect of over 65% in size; as to activity change, negative = inhibition: series mostly up to about 120 µM
Procedure, shortened: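 Inhibition of CYP2C19 was scored from loss of luminescence in a P450-Glo proluciferin substrate assay, NADPH-started and run 1 h at 37C, with ketoconazole as positive control.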

[7] = molecular target: Voltage-gated inwardly rectifying potassium channel KCNH2 (Homo sapiens) (UniProt Q12809); assay: Human Ether-a-go-go-Related Gene (hERG) channel small molecule antagonists: fluorescence cell-based qHTS assay (AID 1671200); also: nearly all actives have a fitted effect of over 50% in size;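 as to activity change, negative = inhibition: hERG-expressing U2OS cells given a thallium stimulus after FluxOR II dye loading; series mostly up to about 77 µM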
Procedure, shortened: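 Channel function was assessed by thallium flux. Cells seeded the previous day and kept at 37 C took up FluxOR II dye over 1 h in the dark at room temperature, then sat another 10 min before stimulation.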

[8] = molecular target: Cytochrome P450 1A2 (Homo sapiens) (UniProt P05177); assay: Cytochrome P450 Family 1 Subfamily A Member 2 (CYP1A2) small molecule antagonists: luciferase reporter qHTS assay (AID 1671199); also: nearly all actives have a fitted effect of over 50% in size; as to activity change, negative = inhibition: series mostly up to about 120 µM
Procedure, shortened: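 Signal from luciferin formed by CYP1A2 from a proluciferin substrate is read as luminescence, expressed in relative luminescence units. Compounds sit with enzyme 10 min, NADPH-driven reaction runs 1 h, all at room temperature.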
Potency is read from the fitted curve at half-maximal effect.

Chain of Cytochrome P450 2C19 (Homo sapiens) (P33261 whole entry, looked up): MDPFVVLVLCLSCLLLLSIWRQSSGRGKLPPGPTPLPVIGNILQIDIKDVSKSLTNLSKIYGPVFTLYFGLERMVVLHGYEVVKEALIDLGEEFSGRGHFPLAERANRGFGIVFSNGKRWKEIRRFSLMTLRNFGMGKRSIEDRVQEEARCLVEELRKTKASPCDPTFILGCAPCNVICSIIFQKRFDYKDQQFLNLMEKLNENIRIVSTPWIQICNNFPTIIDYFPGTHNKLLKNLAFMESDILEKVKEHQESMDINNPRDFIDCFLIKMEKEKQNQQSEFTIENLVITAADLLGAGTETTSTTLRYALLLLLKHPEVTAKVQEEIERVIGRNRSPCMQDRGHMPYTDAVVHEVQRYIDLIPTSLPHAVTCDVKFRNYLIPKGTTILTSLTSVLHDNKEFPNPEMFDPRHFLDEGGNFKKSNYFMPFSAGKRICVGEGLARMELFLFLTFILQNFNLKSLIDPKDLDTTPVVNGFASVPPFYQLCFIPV
Chain of Acetylcholinesterase (Homo sapiens) (P22303 whole entry, looked up): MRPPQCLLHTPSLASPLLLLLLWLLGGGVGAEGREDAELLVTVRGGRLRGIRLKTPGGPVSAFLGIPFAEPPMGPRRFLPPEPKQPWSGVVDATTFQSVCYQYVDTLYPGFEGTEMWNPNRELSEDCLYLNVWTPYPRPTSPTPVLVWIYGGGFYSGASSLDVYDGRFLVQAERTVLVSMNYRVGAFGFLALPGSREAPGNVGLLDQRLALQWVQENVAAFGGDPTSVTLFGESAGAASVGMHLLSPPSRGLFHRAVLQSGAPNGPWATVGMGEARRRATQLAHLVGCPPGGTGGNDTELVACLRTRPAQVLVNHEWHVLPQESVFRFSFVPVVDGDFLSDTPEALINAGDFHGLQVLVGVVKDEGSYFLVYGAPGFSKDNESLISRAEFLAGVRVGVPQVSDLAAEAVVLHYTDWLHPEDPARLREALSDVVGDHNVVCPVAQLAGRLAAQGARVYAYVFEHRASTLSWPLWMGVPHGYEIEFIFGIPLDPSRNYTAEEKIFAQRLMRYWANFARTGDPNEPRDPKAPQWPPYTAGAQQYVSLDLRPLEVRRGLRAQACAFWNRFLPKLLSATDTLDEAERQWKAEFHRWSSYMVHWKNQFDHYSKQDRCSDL
Chain of Cytochrome P450 2C9 (Homo sapiens) (P11712 whole entry, looked up): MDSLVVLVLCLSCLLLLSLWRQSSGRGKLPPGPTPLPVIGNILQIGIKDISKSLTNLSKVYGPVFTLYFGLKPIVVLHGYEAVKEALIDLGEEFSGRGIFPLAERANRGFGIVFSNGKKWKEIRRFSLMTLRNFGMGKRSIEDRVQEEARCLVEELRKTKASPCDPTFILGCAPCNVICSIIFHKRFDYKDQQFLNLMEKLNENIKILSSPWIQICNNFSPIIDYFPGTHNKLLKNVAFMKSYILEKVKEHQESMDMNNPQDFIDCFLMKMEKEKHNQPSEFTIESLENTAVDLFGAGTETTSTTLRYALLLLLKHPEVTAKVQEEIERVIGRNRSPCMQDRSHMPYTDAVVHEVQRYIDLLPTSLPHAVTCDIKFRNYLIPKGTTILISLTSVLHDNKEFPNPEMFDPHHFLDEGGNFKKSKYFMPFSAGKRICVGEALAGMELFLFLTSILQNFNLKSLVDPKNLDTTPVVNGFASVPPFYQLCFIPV
Chain of Cytochrome P450 3A4 (Homo sapiens) (P08684 whole entry, looked up): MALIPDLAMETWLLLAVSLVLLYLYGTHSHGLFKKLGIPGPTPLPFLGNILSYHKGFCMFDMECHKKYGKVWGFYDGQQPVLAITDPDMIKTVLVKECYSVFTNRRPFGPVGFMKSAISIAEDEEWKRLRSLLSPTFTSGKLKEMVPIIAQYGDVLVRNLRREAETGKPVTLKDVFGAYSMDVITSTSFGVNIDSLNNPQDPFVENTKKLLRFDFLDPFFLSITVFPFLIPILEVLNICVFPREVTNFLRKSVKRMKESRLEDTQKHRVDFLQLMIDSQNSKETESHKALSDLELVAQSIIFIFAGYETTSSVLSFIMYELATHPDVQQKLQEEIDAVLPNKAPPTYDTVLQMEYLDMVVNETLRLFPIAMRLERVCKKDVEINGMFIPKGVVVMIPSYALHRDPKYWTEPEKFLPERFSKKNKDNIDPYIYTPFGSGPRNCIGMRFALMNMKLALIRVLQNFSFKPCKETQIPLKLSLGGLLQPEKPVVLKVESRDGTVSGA
Chain of Cytochrome P450 2D6 (Homo sapiens) (P10635 whole entry, looked up): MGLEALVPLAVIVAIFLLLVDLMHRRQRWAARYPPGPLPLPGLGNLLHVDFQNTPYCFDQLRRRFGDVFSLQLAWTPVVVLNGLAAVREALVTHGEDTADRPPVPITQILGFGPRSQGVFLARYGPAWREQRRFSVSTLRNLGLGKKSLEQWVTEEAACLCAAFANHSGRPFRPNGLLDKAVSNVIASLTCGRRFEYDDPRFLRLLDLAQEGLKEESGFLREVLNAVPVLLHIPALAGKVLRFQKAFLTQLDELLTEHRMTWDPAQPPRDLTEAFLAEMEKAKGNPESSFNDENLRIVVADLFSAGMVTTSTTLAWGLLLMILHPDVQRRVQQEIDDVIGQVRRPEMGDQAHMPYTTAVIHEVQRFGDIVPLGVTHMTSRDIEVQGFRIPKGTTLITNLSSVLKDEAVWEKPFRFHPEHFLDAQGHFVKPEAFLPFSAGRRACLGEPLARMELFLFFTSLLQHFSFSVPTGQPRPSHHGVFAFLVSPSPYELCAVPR
Chain of Cytochrome P450 1A2 (Homo sapiens) (P05177 whole entry, looked up): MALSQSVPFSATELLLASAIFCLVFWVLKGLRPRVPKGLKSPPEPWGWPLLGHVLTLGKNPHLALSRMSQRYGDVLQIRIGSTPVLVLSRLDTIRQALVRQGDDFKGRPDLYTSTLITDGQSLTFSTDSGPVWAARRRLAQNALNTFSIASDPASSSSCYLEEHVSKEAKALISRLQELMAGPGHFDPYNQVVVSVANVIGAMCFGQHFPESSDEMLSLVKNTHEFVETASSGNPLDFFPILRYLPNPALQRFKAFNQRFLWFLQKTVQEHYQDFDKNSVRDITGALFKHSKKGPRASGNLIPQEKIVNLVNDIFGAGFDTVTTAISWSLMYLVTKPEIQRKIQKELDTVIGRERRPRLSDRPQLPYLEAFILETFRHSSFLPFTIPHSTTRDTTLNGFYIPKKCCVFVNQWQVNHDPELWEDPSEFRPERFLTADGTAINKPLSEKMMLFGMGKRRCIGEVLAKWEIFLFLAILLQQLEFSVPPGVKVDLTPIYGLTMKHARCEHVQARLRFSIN
Chain of Voltage-gated inwardly rectifying potassium channel KCNH2 (Homo sapiens) (Q12809 whole entry, looked up): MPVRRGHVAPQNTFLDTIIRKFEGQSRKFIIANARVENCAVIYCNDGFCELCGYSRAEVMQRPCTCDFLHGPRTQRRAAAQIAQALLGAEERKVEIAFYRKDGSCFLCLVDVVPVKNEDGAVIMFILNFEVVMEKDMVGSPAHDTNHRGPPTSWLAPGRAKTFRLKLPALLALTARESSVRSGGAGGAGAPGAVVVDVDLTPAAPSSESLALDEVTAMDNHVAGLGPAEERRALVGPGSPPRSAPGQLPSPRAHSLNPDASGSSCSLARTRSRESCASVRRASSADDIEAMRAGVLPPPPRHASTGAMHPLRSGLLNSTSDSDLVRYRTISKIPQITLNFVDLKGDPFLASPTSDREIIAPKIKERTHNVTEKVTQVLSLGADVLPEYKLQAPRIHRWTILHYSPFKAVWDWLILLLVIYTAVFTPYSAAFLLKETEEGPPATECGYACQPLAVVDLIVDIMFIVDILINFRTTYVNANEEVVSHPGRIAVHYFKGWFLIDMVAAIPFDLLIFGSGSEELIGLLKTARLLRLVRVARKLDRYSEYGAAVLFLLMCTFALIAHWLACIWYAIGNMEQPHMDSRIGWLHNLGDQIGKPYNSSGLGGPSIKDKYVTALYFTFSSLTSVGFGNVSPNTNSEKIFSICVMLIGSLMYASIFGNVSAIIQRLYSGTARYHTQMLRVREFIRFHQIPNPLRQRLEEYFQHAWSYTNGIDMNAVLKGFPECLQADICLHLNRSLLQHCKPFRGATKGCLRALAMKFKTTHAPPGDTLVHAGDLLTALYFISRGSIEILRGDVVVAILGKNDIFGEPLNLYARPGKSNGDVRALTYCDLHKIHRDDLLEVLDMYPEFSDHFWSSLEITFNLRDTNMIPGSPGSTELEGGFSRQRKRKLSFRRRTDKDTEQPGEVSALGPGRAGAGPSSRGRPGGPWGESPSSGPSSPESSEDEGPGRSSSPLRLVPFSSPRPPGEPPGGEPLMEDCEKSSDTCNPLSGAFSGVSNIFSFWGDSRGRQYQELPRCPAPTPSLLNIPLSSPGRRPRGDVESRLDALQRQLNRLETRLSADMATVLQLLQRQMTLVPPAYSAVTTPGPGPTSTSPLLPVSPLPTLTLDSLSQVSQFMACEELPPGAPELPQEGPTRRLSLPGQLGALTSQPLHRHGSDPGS

Compound | activity change, negative = inhibition [1] | activity change, negative = inhibition [2] | Potency [3] | Potency [4] | Potency [5] | Potency [1] | Potency [2] | Potency [6] | Potency [7] | Potency [8] | activity change, negative = inhibition [8]
C[CH2][Hg][N]1C(=O)C2C(C1=O)C1(Cl)C(Cl)=C(Cl)C2(Cl)C1(Cl)Cl (configuration not stated) | 11.1% [at 23.8 µM] (inactive) | -0.312% [at 23.6 µM] (inactive) | 16.9 µM (active) | 13.5 µM (active) | 13.5 µM (active) | – | – | – | – | – | –
CCC(C)c1cc(C(C)(C)C)cc(-n2nc3ccccc3n2)c1O (configuration not stated) | – | – | inactive | – | inactive | inactive | inactive | inactive | inactive | – | –
Cn1cc(C2=C(c3cn(C4CCN(Cc5ccccn5)CC4)c4ccccc34)C(=O)NC2=O)c2ccccc21 | – | – | inactive | 3.09 µM (active) | inactive | inactive | inactive | – | – | inactive | –
Clc1ccc(CCC(Cn2ccnc2)Sc2c(Cl)cccc2Cl)cc1 (configuration not stated) | – | – | – | 0.0871 µM (active) | – | inactive | inactive | 0.0347 µM (active) | 7.56 µM (active) | 15.5 µM (active) | –
CC(C)(C)c1ccc(CSc2cnn(C(C)(C)C)c(=O)c2Cl)cc1 | – | – | – | 6.33 µM (active) | inactive | inactive | inactive | 7.96 µM (active) | – | 25.2 µM (active) | –
CC(=O)c1ccc(-c2ccccc2)cc1 | – | – | – | 15.9 µM (active) | inactive | inactive | inactive | 31.7 µM (active) | inactive | 5.03 µM (active) | –
C[C@@H](Oc1ccc(Cl)cc1Cl)C(=O)O | – | – | – | inactive | inactive | inactive | inactive | inactive | inactive | inactive | –
CNC(C)Cc1ccc2c(c1)OCO2 (configuration not stated) | – | – | – | inactive | inactive | inactive | inactive | inactive | inactive | inactive | –
Oc1ccc(C2(c3ccc(O)cc3)c3ccccc3-c3ccccc32)cc1 | – | – | – | 20 µM (active) | 17.8 µM (active) | inactive | inactive | 25.2 µM (active) | inactive | 79.6 µM (active) | –
CCCCCCCCCCBr | – | – | – | inactive | inactive | inactive | inactive | inactive | inactive | – | –
[Cl][Sn]([c]1ccccc1)([c]1ccccc1)[c]1ccccc1 | 12.9% [at 23.8 µM] (inactive) | 0.0872% [at 23.6 µM] (inactive) | – | 3.79 µM (active) | 7.56 µM (active) | – | – | 6.74 µM (active) | 2.08 µM (active) | – | -2.03% [at 23.6 µM] (inactive)
O=[N+]([O-])c1cc(Cl)ccc1Cl | – | – | – | inactive | inactive | inactive | inactive | inactive | inactive | – | –
ClCCN1CCOCC1 | – | – | – | inactive | inactive | inactive | inactive | inactive | inactive | inactive | –
CN(C)CCc1c[nH]c2ccc(O)cc12 | – | – | – | 24.6 µM (active) | inactive | inactive | inactive | inactive | inactive | inactive | –
CC1CCC(C(C)C)C(OC(=O)c2ccccc2N)C1 (configuration not stated) | – | – | – | 2.48 µM (active) | inactive | inactive | inactive | 1.11 µM (active) | 43 µM (active) | 12.4 µM (active) | –
CC(C)(c1ccc(O)c(-c2ccccc2)c1)c1ccc(O)c(-c2ccccc2)c1 | – | – | – | 3.17 µM (active) | 5.03 µM (active) | inactive | inactive | 17.8 µM (active) | inactive | 35.6 µM (active) | –
BrC(Br)C(Br)(Br)Br | – | – | – | 31.9 µM (active) | inactive | inactive | inactive | 40.2 µM (active) | – | 31.9 µM (active) | –
c1ccc2cc3c(cc2c1)-c1cccc2cccc-3c12 | – | – | – | inactive | inactive | inactive | inactive | inactive | inactive | 0.197 µM (active) | –
Fc1cccc(Cl)c1CCl | – | – | – | inactive | inactive | inactive | inactive | inactive | inactive | 39.9 µM (active) | –
Cc1cc(C(C)(C)c2cc(C)c(O)c(C)c2)cc(C)c1O | – | – | – | 3.07 µM (active) | 2.73 µM (active) | inactive | inactive | 1.22 µM (active) | inactive | 38.6 µM (active) | –
CC(c1ccc(O)cc1)c1ccc(O)cc1 | – | – | – | 59.3 µM (active) and 35.6 µM (active) | 42 µM (active) | inactive | inactive | 21 µM (active) and inactive | 51.5 µM (active) and inactive | 37.4 µM (active) and inactive | –
CC(C)(C)c1cc([N+](=O)[O-])cc(C(C)(C)C)c1O | – | – | – | 12.6 µM (active) | inactive | inactive | inactive | 31.7 µM (active) | – | 31.7 µM (active) | –
Nc1ccccc1C(=O)Oc1ccc2ccccc2c1 | – | – | – | 20 µM (active) | inactive | inactive | inactive | 35.6 µM (active) | – | 14.2 µM (active) | –
CN(C)S(=O)(=O)N(SC(F)(Cl)Cl)c1ccccc1 | – | – | – | 3.56 µM (active) | inactive | 35.6 µM (active) | 71 µM (active) | 11.2 µM (active) | 19.5 µM (active) | 22.4 µM (active) | –
